The campaign covered roughly 340,000 compounds. About 6,900 (2%) were called active. Rule as the data show it: active = inhibition above about 30%; inactive = below that, where a call was filed. This excerpt belongs to a sample that is enriched for actives.

For the assay, the target named is D(2) dopamine receptor (Homo sapiens) (UniProt P14416). Nature of the assay: HTS Assay for Allosteric Antagonists of the Human D2 Dopamine Receptor: Primary Screen for Antagonists. Also: 0% is about no effect. The note with it: HEK293 TREx D2 cells, calcium flux, dopamine EC80; at 10 µM; active compounds read high. In outline: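 Calcium mobilization kinetics were recorded at 1 s intervals in tetracycline-induced HEK293 T-REx D2 cells, first for 180 s after compound addition and then 180 s after EC80 dopamine.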
Sequence of D(2) dopamine receptor (Homo sapiens) (P14416 whole entry, looked up): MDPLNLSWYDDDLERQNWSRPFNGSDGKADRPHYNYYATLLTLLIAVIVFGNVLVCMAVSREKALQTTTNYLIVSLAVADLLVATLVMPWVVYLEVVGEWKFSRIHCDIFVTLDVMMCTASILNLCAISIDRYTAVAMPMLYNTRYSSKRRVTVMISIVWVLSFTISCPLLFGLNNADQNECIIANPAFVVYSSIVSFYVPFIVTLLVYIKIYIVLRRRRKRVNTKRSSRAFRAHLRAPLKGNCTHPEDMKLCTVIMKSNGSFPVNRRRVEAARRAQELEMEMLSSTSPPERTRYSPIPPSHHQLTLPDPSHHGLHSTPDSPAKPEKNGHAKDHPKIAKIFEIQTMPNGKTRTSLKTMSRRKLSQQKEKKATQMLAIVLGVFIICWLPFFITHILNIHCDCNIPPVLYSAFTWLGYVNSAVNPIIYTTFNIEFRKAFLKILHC
Usually inhibition stands for the drop in the measured response relative to a control, in per cent. Regarding `Cc1ccc(S(=O)(=O)N2CCN(C(=O)COC(=O)c3c(C)cc(C)cc3C)CC2)c(C)c1`, the inhibition was -0.571% (inactive). The figure for `CCC(C)C(N=C1NS(=O)(=O)c2ccccc21)C(=O)N1CCC(C)CC1` (configuration not stated) is 17% (inactive). The value for `COc1ccc(N2CCN(C(=O)COC(=O)c3cccc(S(=O)(=O)Nc4ccccc4OC)c3)CC2)cc1` was 3.16% (inactive). As for `CCCN(CC(=O)NC(=O)NC1CCCCC1)CC(=O)Nc1cc(Cl)ccc1Cl`, the inhibition is -13.3% (inactive).

Take `CCCCN(CC(=O)Nc1cccc(S(=O)(=O)N2CCCC2)c1)Cc1nc2ccccc2c(=O)[nH]1`: the inhibition is -6.94% (inactive). The value for `Cc1cc(C(=O)NC2CCN(Cc3ccccc3)CC2)n[nH]1` was 74.1% (active); that for `Cc1ccc(N2CC(C(=O)Nc3cc(Cl)ccc3-n3cncn3)CC2=O)cc1` (configuration not stated) was -16.3% (inactive). Take `COc1cc(C(=O)NC2CCN(Cc3ccccc3)CC2)cc(Cl)c1OC(C)C`: the inhibition was 47.6% (active). The value for `CC(=O)NC1CC2CCCC(C1)N2CC(=O)Nc1ccccc1` (configuration not stated) was 14.7% (inactive). As for `CC(CCN1CCN=C1N(C)C)c1ccccc1` (configuration not stated), the inhibition was 8.97% (inactive). The value for `CN(C)CCCN1C(=O)CSC1c1ccc([N+](=O)[O-])cc1` (configuration not stated) was 34% (active); that for `Cc1ccc(CN2CC(C(=O)NNC(=O)Cn3ccc(C(F)(F)F)n3)CC2=O)cc1` (configuration not stated) was 9.85% (inactive). On to `Cc1ccc(C)c(NC(=O)CN(C)C(=O)c2ccc3ncsc3c2)c1`, for which the inhibition is 17.4% (inactive).

With `Cc1ccc(N(CC(O)CN2CCCC2)S(=O)(=O)c2ccccc2)cc1` (configuration not stated), the inhibition was -18.8% (inactive).

For the compound `O=C(Nc1ccc2c(c1)OCCO2)C1CCCC1`, the inhibition was 3.86% (inactive). The value for `CC(C)CCN1CCC(C)(NC(=O)c2ccccc2)C1=O` (configuration not stated) was 3.51% (inactive); that for `CCCCN(C(=O)C1=NN(c2cc(C)ccc2C)C(=O)CC1)c1c(N)n(CCC)c(=O)[nH]c1=O` was -7.61% (inactive); that for `O=C(Nc1cccc(-c2cscn2)c1)C1CCN(Cc2ccsc2)CC1` was 48.1% (active).

For the compound `CC1CC(=O)Nc2ccccc2N1C(=O)COc1ccc2cc(Br)ccc2c1` (configuration not stated), the inhibition is -5.97% (inactive). The figure for `Nc1c(N(Cc2ccco2)C(=O)c2cccc(F)c2)c(=O)[nH]c(=O)n1Cc1ccccc1` is 11.2% (inactive). The value for `Cc1cnc(NC(=O)CSc2nnc(-c3ccccc3)n2Cc2ccccc2)s1` was 8.7% (inactive). In the case of `CC(C)c1ccc(C(=O)NCCCc2ccccc2)cc1`, the inhibition is -23.5% (inactive). As for `S=C(Nc1ccc(Br)cc1Cl)NC1CCN(Cc2ccccc2)CC1`, the inhibition was 70.2% (active). The figure for `CC1Cc2ccccc2N1C1=CC(=O)CC(C)(C)C1` (configuration not stated) is 3.51% (inactive). Turning to `O=[N+]([O-])c1ccc(N2CCN(CC(O)COc3ccccc3)CC2)cc1` (configuration not stated), the inhibition was -9.55% (inactive). The value for `COc1ccc(S(=O)(=O)N2CCCC2CNC(=O)C(=O)NC2CC2)cc1` (configuration not stated) was 2.63% (inactive). As for `O=C(CCN1CCN(C/C=C/c2ccccc2)CC1)Nc1cccc(F)c1`, the inhibition was -21% (inactive). The figure for `O=C1C=C(c2cccc(Br)c2)C[C@@H](c2ccc(F)cc2)C1` is -5.1% (inactive); for `Cc1ccc(S(=O)(=O)CCC(=O)Nc2nnc(CC(C)C)s2)cc1` it is -13.3% (inactive); for `CC(C)(C)Nc1c(N)c(=O)oc2ccccc12` it is 33.7% (active). The figure for `Cc1sc2nc(CSCC(=O)NC3CCCCC3)[nH]c(=O)c2c1C` is 7.49% (inactive).

`CNS(=O)(=O)c1ccc(C(=O)NCC(=O)NCCc2ccc3c(c2)OCCO3)cc1`: the inhibition was -17.4% (inactive). The figure for `O=S(=O)(c1cccs1)N1CCN(CCOc2ccccc2)CC1` is -9.4% (inactive). The figure for `COc1ccc(C2=NN(C(=O)CSc3nnnn3C)C(c3ccco3)C2)cc1` (configuration not stated) is -18.6% (inactive).

`Cc1ccc(-c2nc(CSCC(=O)NC3CCN(Cc4ccccc4)CC3)c(C)o2)cc1`: the inhibition is 47.3% (active).

Regarding `O=C(c1ccc(F)cc1)C1CCN(Cc2cn[nH]c2-c2ccccc2)CC1`, the inhibition is 56% (active). The figure for `Cc1nc2ccccc2n1CC(O)c1ccccc1` (configuration not stated) is 2.64% (inactive); for `CC(=O)c1sc(NC(=O)CCN2C(=O)C3CC=CCC3C2=O)nc1-c1ccccc1` (configuration not stated) it is -8.46% (inactive).

As for `COC(=O)/C(=C1\Oc2ccc(C(C)(C)C)cc2S1)C(F)(F)F`, the inhibition was 0.21% (inactive). Consider `COc1ccc(C(=O)Nc2cc(C)ccc2NC(=O)COc2ccccc2)cc1`, for which the inhibition is 44.4% (active). Regarding `Nc1nnc(SCn2nnc3ccccc3c2=O)s1`, the inhibition is -2.28% (inactive). The value for `CC(=O)Nc1ccc(S(=O)(=O)Oc2ccc(/C=N/N=C3/NC(=O)C(CC(=O)O)S3)cc2)cc1` (configuration not stated) was 35.4% (active); that for `CCNc1c(NS(=O)(=O)c2ccc(C3CCCCC3)cc2)c(=O)oc2ccccc12` was 16.7% (inactive). The figure for `COc1ccc(-c2c(-c3cc(OC)cc(OC)c3)n(C)c3ccc(-c4ccn[nH]4)cc23)cc1` is -12.7% (inactive); for `O=C(CN1CCN(c2ccccc2)CC1)Nc1ccc(F)cc1` it is 13.5% (inactive); for `Cc1c(NC(=O)CSc2nnc(-c3cccnc3)n2N)c(=O)n(-c2ccccc2)n1C` it is 7.44% (inactive). Consider `CCCn1nnnc1NCc1ccc(OC)cc1`, for which the inhibition is -21.1% (inactive).

Turning to `CN(C(=O)CSc1nnc(C2CC2)n1C)C1CCCc2ccccc21` (configuration not stated), the inhibition was -0.606% (inactive).

For the compound `CNS(=O)(=O)c1cccc(C(=O)OCCCC(=O)c2ccccc2)c1`, the inhibition was -4.56% (inactive). On to `Cc1ccc(C)c(CN2CCC(CNC(=O)Nc3ccc(C)c(F)c3)CC2)c1`, for which the inhibition was -38% (inactive). The figure for `CC1(C)O[C@@H]2[C@H](O1)[C@@H](COS(=O)(=O)O)O[C@H]2n1cnc2c(=O)[nH]cnc21` is 10.8% (inactive); for `COc1ccc(C)cc1NC(=O)c1cc(-c2ccccc2)nc2c1cnn2C(C)C` it is 5.18% (inactive). For `O=C(CN1CCN(C2CCS(=O)(=O)C2)CC1)N1N=C(c2ccc(Cl)cc2)CC1c1ccco1` (configuration not stated), the inhibition is -10.4% (inactive). Turning to `COC(=O)C1CCN(C(=O)c2cc(=O)[nH]c3ccccc23)CC1`, the inhibition was 17.7% (inactive). On to `O=C(C1Cc2ccccc2CN1C(=O)c1ccco1)N1CCN(c2ccccc2)CC1` (configuration not stated), for which the inhibition is -4.55% (inactive). The value for `Cc1cccc(NS(=O)(=O)c2ccc(C)c(C(=O)NCC(c3ccccc3)N(C)C)c2)c1` (configuration not stated) was -4.69% (inactive). With `COCCNc1nnc(SCC(=O)NNC(=O)c2ccco2)s1`, the inhibition is -27.3% (inactive).
